Pol iota inh – qHTS for Inhibitors of Polymerase Iota. DNA polymerase iota (Homo sapiens), Q9UNA4. Pol iota fluorescent replication assay, 10 min. Potency, µM (series often up to 115 µM), usual class: inhibitors. actives 1% (n = 390,000)
Target sequence (Q9UNA4 whole entry, looked up): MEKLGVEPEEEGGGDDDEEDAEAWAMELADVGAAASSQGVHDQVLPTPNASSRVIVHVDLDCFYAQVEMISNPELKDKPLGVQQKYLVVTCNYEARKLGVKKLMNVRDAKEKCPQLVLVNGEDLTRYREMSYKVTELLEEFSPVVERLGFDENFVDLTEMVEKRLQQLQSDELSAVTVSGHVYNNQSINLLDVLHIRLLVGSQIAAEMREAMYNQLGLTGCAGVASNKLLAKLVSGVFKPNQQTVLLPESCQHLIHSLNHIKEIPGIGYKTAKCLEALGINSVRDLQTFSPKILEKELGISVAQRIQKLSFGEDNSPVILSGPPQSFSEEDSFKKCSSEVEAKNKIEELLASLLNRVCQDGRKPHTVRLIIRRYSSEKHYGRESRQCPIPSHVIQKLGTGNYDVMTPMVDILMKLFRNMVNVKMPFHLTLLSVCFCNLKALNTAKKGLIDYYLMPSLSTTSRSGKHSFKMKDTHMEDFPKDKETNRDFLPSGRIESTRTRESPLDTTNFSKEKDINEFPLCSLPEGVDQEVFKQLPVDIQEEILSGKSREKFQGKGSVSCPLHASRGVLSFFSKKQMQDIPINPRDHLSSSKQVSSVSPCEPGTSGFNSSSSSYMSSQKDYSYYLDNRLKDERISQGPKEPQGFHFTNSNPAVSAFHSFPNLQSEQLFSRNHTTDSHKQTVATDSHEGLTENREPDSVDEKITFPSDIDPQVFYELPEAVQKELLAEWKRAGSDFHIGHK
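Pol iota at 10 nM preincubated 15 min with compounds at room temperature; reaction started with fluorescent substrate, 50 nM final. Fluorescence read kinetically at 0 and 10 min; buffer-only wells as negative control.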
POLH inh – qHTS for Inhibitors of Polymerase Eta; DNA polymerase eta (Homo sapiens), Q9Y253; recombinant Pol eta, fluorescent DNA replication assay; Potency, µM (series often up to 114 µM), usual class: inhibitors; actives 1.2% (n = 390,000); AID 588591, 2011
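Fluorescent replication assay: 50 nM final substrate added after a 15 min room-temperature compound preincubation with 10 nM enzyme. Signal taken at 0 min and again at 10 min.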
Pol beta inh – qHTS Assay for Inhibitors of DNA Polymerase Beta | Pol beta primer extension/strand displacement, fluorescence kinetic | Potency, µM (doses to about 114 µM), usual class: inhibitors | actives 1.3% (n = 340,000) | AID 485314, 2010
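Homogeneous kinetic assay of primer extension and strand displacement by 10 nM Pol beta, preincubated 15 min at room temperature with compound before 50 nM substrate (final) was added. Read at 0 and 10 min; four-parameter Hill fit.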
TDP1 inh – qHTS Assay for Inhibitors of Tyrosyl-DNA Phosphodiesterase (TDP1); recombinant TDP1, AlphaScreen DNA substrate cleavage; Potency, µM (titrated, usually from 130 µM), hits mostly inhibitors; actives 0.28% (n = 350,000); AID 485290, 2010; further: nearly all actives have a fitted effect of over 40% in size
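Here, a 5' biotin and 3' phosphotyrosine-FITC DNA oligonucleotide reports Tdp1 activity: intact substrate bridges AlphaScreen beads, while cleavage leaves a 3' phosphate and drops signal. All incubations at room temperature.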
Pol kappa inh – qHTS for Inhibitors of Polymerase Kappa. Potency, µM (top dose mostly 107 µM), actives largely listed as inhibitors. DNA polymerase kappa (Homo sapiens), Q9UBT6. purified Pol kappa, fluorescent DNA synthesis assay, 10 min. actives 0.53% (n = 400,000)
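Activity was followed as the change in fluorescence between reads at 0 and 10 min after starting the reaction with 50 nM substrate. Beforehand, 10 nM polymerase had been preincubated with compound for 15 min at room temperature.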
A number is an active result; [ ] = remark or other dose. A selection: hits, their analogues and other compounds. The true share with any hit is near 2.4%. The call rests on the fitted dose curve; in most records, active means well fitted curve in the direction sought with a large enough effect; inconclusive means small, poorly fitted or top-dose-only effect, or another doubt; inactive means no such curve, though single readings can be large; an effect the other way counts as inactive or inconclusive.

How did Cc1cccc(-c2noc(CNC(=O)COc3ccccc3C)n2)c1 do in these assays?
Pol iota inh: inactive; POLH inh: inactive; Pol beta inh: inconclusive; TDP1 inh: inactive; Pol kappa inh: inactive

Results for COc1ccc(/C=C2\Oc3cc(OCC(=O)N4CCC[C@H]4C(=O)O)ccc3C2=O)c(OC)c1 ?
Pol iota inh: inconclusive; POLH inh: inactive; Pol beta inh: inactive; Pol kappa inh: inconclusive

What do the screens show for `O=c1/c(=C\c2cc([N+](=O)[O-])cc([N+](=O)[O-])c2O)sc2nc3ccccc3n12`?
Pol iota inh: inconclusive; POLH inh: inconclusive; Pol beta inh: 17.8µM; TDP1 inh: inactive; Pol kappa inh: inconclusive

What do the screens show for `Cc1ccc(NS(=O)(=O)c2cc3c(cc2N(C)C)NC(=O)CC3)cc1C`?
TDP1 inh: inactive

How did Cc1ccc(NNC(=O)c2sccc2Cl)c(C)c1 do in these assays?
Pol iota inh: inconclusive; Pol kappa inh: inactive

Results for COc1cccc(-c2nccc(NC3CCNCC3)n2)c1 ?
TDP1 inh: 20µM; Pol kappa inh: inactive

How did COc1ccc(OC)c(-c2csc(NC(=O)COC(=O)c3ccc(NC(=O)CC#N)cc3)n2)c1 do in these assays?
Pol iota inh: 28.2µM; POLH inh: 20µM; TDP1 inh: inactive; Pol kappa inh: 50.1µM

How did CC(=O)c1sc2nsc(SCCN3CCCC3)c2c1N do in these assays?
Pol iota inh: 17.8µM; POLH inh: inactive; Pol beta inh: inactive; TDP1 inh: inactive; Pol kappa inh: inactive

What do the screens show for `COc1cc(NC(=O)CSc2nc3nc(C)c(Cc4ccccc4)c(C)n3n2)cc(OC)c1OC`?
Pol iota inh: inactive; POLH inh: inactive; Pol beta inh: inactive; TDP1 inh: inactive; Pol kappa inh: inactive

How did CCN(C(=O)Cn1c(=O)oc2cc(S(=O)(=O)N3CCCCCC3)ccc21)c1cccc(C)c1 do in these assays?
Pol iota inh: inactive; Pol beta inh: inactive; TDP1 inh: inactive; Pol kappa inh: inactive

Results for O=C1Nc2ccccc2Oc2cc([N+](=O)[O-])ccc21 ?
Pol iota inh: inactive; POLH inh: 50µM; Pol beta inh: inconclusive; TDP1 inh: inactive; Pol kappa inh: inactive

What do the screens show for `COCCNC(=O)c1c[nH]c2ccc(S(=O)(=O)N3CCC4(CC3)OCCO4)cc2c1=O`?
Pol iota inh: inactive; POLH inh: inactive; Pol beta inh: inactive; TDP1 inh: inactive; Pol kappa inh: inactive

What do the screens show for `COc1c(O)cc2c(c1O)[C@@H]1O[C@H](CO)[C@@H](O)[C@H](O)[C@H]1OC2=O`?
Pol iota inh: inactive; POLH inh: inactive; Pol beta inh: inactive; Pol kappa inh: inactive

What do the screens show for `COc1ccc(-n2nc3c(N4CCCC(C(=O)NCc5ccc(C)cc5)C4)nnc(C)c3c2C)cc1` (centres undefined)?
Pol iota inh: inactive; POLH inh: inconclusive; Pol beta inh: 15.8µM; TDP1 inh: inactive; Pol kappa inh: inactive

How did O=C(CNC(=O)C(c1ccccc1)c1ccccc1)OCC(=O)c1cccc2ccccc12 do in these assays?
Pol iota inh: inactive; TDP1 inh: inactive; Pol kappa inh: inactive

Results for C=CCn1c(O)c(CN2CCCCC2)c(C)c(C#N)c1=O ?
Pol iota inh: 28.2µM; POLH inh: inactive; Pol beta inh: inactive; TDP1 inh: inactive; Pol kappa inh: inactive

How did N#Cc1cccc(NC(=O)CSc2sc3c(O)cc(=O)[nH]c3c2C#N)c1 do in these assays?
Pol iota inh: inconclusive; POLH inh: 50.1µM; Pol beta inh: inconclusive; TDP1 inh: inactive; Pol kappa inh: inconclusive

Results for O=C1c2ccccc2-c2onc3ccc(NCc4ccco4)c1c23 ?
Pol iota inh: inconclusive; POLH inh: inconclusive; Pol beta inh: inconclusive; TDP1 inh: 79µM; Pol kappa inh: inactive

How did COc1ccc(/C=N/NC(=O)c2ccco2)cc1COc1ccc(F)cc1 do in these assays?
Pol iota inh: 79.4µM; POLH inh: inactive; Pol beta inh: inconclusive; Pol kappa inh: inactive

Results for Nc1cn(C2OC(CO)C(O)C2O)c(=O)[nH]c1=O (centres undefined) ?
Pol iota inh: inactive; POLH inh: inactive; Pol beta inh: inactive; TDP1 inh: 56.2µM; Pol kappa inh: inactive

Results for COc1ccc(Nc2nnc(-c3ccc(C)c(S(=O)(=O)N4CCOCC4)c3)c3ccccc23)cc1 ?
Pol iota inh: inactive; POLH inh: inactive; Pol beta inh: inactive; TDP1 inh: inactive[12.3 µM]; Pol kappa inh: inactive

What do the screens show for `COC(=O)/C=c1/sc2nc3ccccc3n2c1=O`?
Pol iota inh: inconclusive; POLH inh: inactive; Pol beta inh: inactive; TDP1 inh: inactive; Pol kappa inh: inactive

How did CCc1cccc(NC(=O)c2c(N3CCCC3=O)c3cc(C)ccc3n2C)c1 do in these assays?
Pol iota inh: inactive; POLH inh: inactive; Pol beta inh: inactive; TDP1 inh: inactive; Pol kappa inh: inactive

Results for N/C(=N\OC(=O)Cc1cccs1)c1ccccc1 ?
Pol iota inh: inactive; POLH inh: 16µM; Pol beta inh: inactive; TDP1 inh: inactive; Pol kappa inh: inactive

Results for CCOC(=O)c1ccc(-n2cnc3c(c2=N)C(c2cccc(OC)c2)c2c(ccc4ccccc24)O3)cc1 (centres undefined) ?
TDP1 inh: inactive

Results for CC1(C)Cc2c(sc(NC(=O)COc3cccc4ccccc34)c2C#N)C(C)(C)N1 ?
Pol iota inh: inconclusive; POLH inh: inconclusive; Pol beta inh: 22µM; TDP1 inh: inactive; Pol kappa inh: inactive

Results for O=C1OC2(c3ccccc31)c1cc(I)c(O)c(I)c1Oc1c2cc(I)c(O)c1I ?
TDP1 inh: inactive; Pol kappa inh: 27µM

How did COc1cccc(Cn2c(CNC(=O)C(C)C)nc3cccnc32)c1 do in these assays?
Pol iota inh: inactive; POLH inh: inactive; Pol beta inh: inactive; TDP1 inh: inactive; Pol kappa inh: inactive

How did CC(C)OC(=O)c1cc(-c2ccc(C=O)o2)ccc1Cl do in these assays?
Pol iota inh: inactive; POLH inh: inconclusive; Pol beta inh: 20µM; TDP1 inh: inactive; Pol kappa inh: inactive

What do the screens show for `O=[N+]([O-])c1cccc(S(=O)(=O)Nc2nc3ccccc3nc2Nc2cccc(S(=O)(=O)N3CCCCC3)c2)c1`?
Pol iota inh: inactive; POLH inh: inconclusive; Pol beta inh: inconclusive; TDP1 inh: inactive; Pol kappa inh: inactive

Results for O=C(CSc1ccc2nnc(-c3cccs3)n2n1)N1CCCC1 ?
Pol iota inh: inactive; POLH inh: inactive; Pol beta inh: 45µM; TDP1 inh: inactive; Pol kappa inh: inactive

How did O=C(O)c1cc(C(=O)O)cc(-c2ccc(/C=c3/sc4nc5ccccc5n4c3=O)o2)c1 do in these assays?
Pol iota inh: 10µM; POLH inh: 3.55µM; Pol beta inh: 4.47µM; Pol kappa inh: 17.8µM

Assay outcomes deposited in PubChem BioAssay by National Center for Advancing Translational Sciences (NCATS).
